Screen size: about 360,000 compounds; about 1,600 (0.44%) were called active.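 Rule for the calls: active = every replicate showing at least 50% inhibition; inconclusive = mean inhibition at least 50% but not in every replicate; inactive = the rest.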 Only a selection was taken, and actives are over-represented in it overall.

Sequence of DNA repair protein RAD52 homolog (Homo sapiens) (P43351 whole entry, looked up): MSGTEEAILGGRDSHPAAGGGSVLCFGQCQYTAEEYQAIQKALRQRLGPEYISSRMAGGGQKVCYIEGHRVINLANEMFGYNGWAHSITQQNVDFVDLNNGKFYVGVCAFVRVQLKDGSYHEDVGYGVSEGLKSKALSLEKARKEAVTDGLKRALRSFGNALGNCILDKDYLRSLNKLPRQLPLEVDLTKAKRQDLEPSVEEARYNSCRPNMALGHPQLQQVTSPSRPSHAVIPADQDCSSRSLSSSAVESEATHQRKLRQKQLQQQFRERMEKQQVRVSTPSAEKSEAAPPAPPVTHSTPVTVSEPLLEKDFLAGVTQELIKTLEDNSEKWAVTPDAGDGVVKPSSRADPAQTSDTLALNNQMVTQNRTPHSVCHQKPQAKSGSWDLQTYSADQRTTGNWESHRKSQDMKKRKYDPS

This experiment concerns the target DNA repair protein RAD52 homolog (Homo sapiens) (UniProt P43351). Description: RAD52 DNA annealing inhibitors, primary screen, biochemical, FRET, single point, set 2 (AID 651710). The following applies: recombinant RAD52 DNA annealing, FRET fluorescence; at 18.7 µM; stronger effect = higher value.
One may read the inhibition as the change of the read-out against control, counted positive when it falls. In the case of `O=C(C[C@@H]1C=C[C@@H](NC(=O)C2CCC2)[C@H](CO)O1)NCC1CC1`, the inhibition was -2.1% (inactive).
In the case of `CO[C@@H]1CN(C)C(=O)c2cc(NC(=O)C3CC3)ccc2OC[C@@H](C)N(Cc2ccc(F)cc2)C[C@@H]1C`, the inhibition is -6.33% (inactive).
Regarding `Cn1cnc(S(=O)(=O)N[C@H]2C=C[C@H](CC(=O)NCC3CCCCC3)O[C@@H]2CO)c1`, the inhibition was 2.08% (inactive).
The same measure for `CC(O)c1ccc(OCCN(C)c2ccccn2)cc1` (configuration not stated): -7.28% (inactive); for `COc1cccc(S(=O)(=O)Nc2ccc3c(c2)[C@@H]2C[C@@H](CC(=O)NCc4ccc(Cl)cc4)O[C@H](CO)[C@@H]2O3)c1`: 10.3% (inactive).
With `COCC(=O)Nc1ccc2c(c1)OC[C@H](C)N(Cc1ccccc1OC)C[C@@H](C)[C@@H](OC)CN(C)C2=O`, the inhibition was 5.08% (inactive).
The same measure for `CN(C)CC(=O)N1[C@@H](C#N)[C@@H](c2ccccc2-c2ccccc2F)[C@@H]1CO`: -4.36% (inactive); for `COc1ccc(CN(C)C[C@H]2OCCCC[C@H](C)Oc3ccc(NC(=O)c4ccccc4)cc3C(=O)N([C@@H](C)CO)C[C@@H]2C)cc1`: 28.1% (inactive); for `CCN(CC)CCOc1ccc2c(c1)C(=NNC(=O)c1ccccn1)c1cc(OCCN(CC)CC)ccc1-2`: 108% (active).
The same measure for `CS(=O)(=O)N1[C@H](C(=O)NCc2ccncc2)[C@@H](CO)[C@@H]2Cn3c(ccc(C4=CCCCC4)c3=O)[C@@H]21`: -1.92% (inactive); for `COC(=O)Cc1nnn2c1[C@H](C)[C@@H](OC)c1cc(Br)ccc1-2`: -4.62% (inactive); for `Cc1ccc2nc(CN(C)C(=O)[C@@H](Cc3ccccc3)NC(=O)[C@H]3O[C@@H](n4ccc(=O)[nH]c4=O)[C@H](O)[C@@H]3O)[nH]c2c1`: 5.6% (inactive).
The same measure for `C[C@H](CO)N1C[C@H](C)[C@@H](CN(C)Cc2ccc(Cl)c(Cl)c2)Oc2ccc(NC(=O)Cn3cnnn3)cc2CC1=O`: 5.4% (inactive); for `O=C([C@@H]1[C@@H](CO)[C@@H]2Cn3c(ccc(-c4ccccc4)c3=O)[C@H]1N2CCC(F)(F)F)N1CCCCC1`: 9.81% (inactive).
Regarding `CCN(CC)CCC(c1ccc2c(c1)OCO2)c1c(OC)cc(OC)c2c(-c3ccccc3)cc(=O)oc12` (configuration not stated), the inhibition was 54.9% (active).
Take `O=C(Nc1ccccc1F)N[C@@H]1CC[C@H](CC(=O)N2CCCCC2)O[C@H]1CO`: the inhibition is -11.7% (inactive).
As for `O=C1c2ccccc2-c2ncnc3c(N4CCOCC4)cc(N4CCOCC4)c1c23`, the inhibition is 3.29% (inactive).
With `CC(C)NC(=O)N(C)C[C@H]1Oc2ccc(N(C)C)cc2C(=O)N([C@@H](C)CO)C[C@H]1C`, the inhibition is -18.9% (inactive).
The same measure for `CC(=O)Nc1ccc(Nc2c3ccccc3nc3ccccc23)cc1`: 91.2% (active); for `COCC(=O)N(C)C[C@@H]1Oc2ncc(C#Cc3ccccc3OC)cc2C(=O)N([C@@H](C)CO)C[C@H]1C`: 0.963% (inactive); for `Cc1cccc(C(=O)OC(C)CN2CCN(C)CC2)c1` (configuration not stated): -5.75% (inactive).
Take `CN1CCN(c2nc(Nc3ccc(O)cc3)nc3ccccc23)CC1`: the inhibition was 72.4% (active).
